Our source for the largest response in the series, negative = inhibition and Potency values is PubChem BioAssay AID1490 (National Center for Advancing Translational Sciences (NCATS), 2009).

Several values for one entry are separate records, joined by “and”; a condition that tells them apart may be missing. Identical values can stand only once. In all, about 310,000 compounds went through this assay and about 11,000 (3.5%) were called active. About 4% were inconclusive and are not listed. Calls come from the whole dose curve; as a rule, active = well fitted inhibition curve with a large enough effect; inconclusive = small, poorly fitted or top-dose-only effect, or another doubt; inactive = no such curve, though single readings can be large or run the other way. This excerpt belongs to a sample that is enriched for actives. Where a structure was tested more than once in an assay, its records may differ in their call.
Potency is the fitted concentration of half-maximal effect.

The assay concerns the target 4'-phosphopantetheinyl transferase ffp (Bacillus subtilis) (UniProt Q9F4F7). Briefly: qHTS Assay for Inhibitors of Bacillus subtilis Sfp phosphopantetheinyl transferase (PPTase).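 For largest response in the series, negative = inhibition: 0% = enzyme reaction without inhibitor and -100% = no enzyme wells.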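 Note: the enzyme is Sfp with the accession as filed and its product quenches rhodamine fluorescence.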 The note with it: Biochemical Sfp PPTase activity. The procedure, abridged: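 Reaction rates are the 30-min fluorescence difference (ex 525, em 598 nm) in wells containing 15 nM Sfp, 5 uM rhodamine-CoA and 12.5 uM BHQ-2-YbbR at pH 7.6 with 10 mM MgCl2.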
On the technique in general: In qHTS, concentration-response curves come from the screen itself.
Turning to `OC(Cn1c2ccccc2c2ccccc21)C[n+]1ccccc1` (centres undefined), the largest response in the series, negative = inhibition was 4.01% (inactive).
Same read-out and setting: with `C/C=C1\C2C=C(C)CC1(N)c1ccc(=O)[nH]c1C2` (centres undefined) the figure was 24.3% (inactive); with `O=[N+]([O-])c1ccc(C2C3C(c4ccccc4)=NC4(CCCCC4)N32)cc1` (centres undefined), -4.07% (inactive).
In the case of `COC([CH2][Hg])CNC(=O)c1ccccc1OCC(=O)O` (centres undefined), the Potency is 0.398 µM (active).
On the same count and under the same terms, for `O=C(O)CCn1cc(C=C2C(=O)NC(=S)NC2=O)c(-c2cccc(Br)c2)n1` the value was 25.1 µM (active).
Turning to `CN(C)/C=C(\C=[N+](C)C)c1[nH]ncc1[N+](=O)[O-]`, the largest response in the series, negative = inhibition is 0.787% (inactive).
As to `Cc1cccc(N2C(=O)NC(=O)/C(=C\c3cnn(-c4ccccc4)c3)C2=O)c1`, the Potency is 39.8 µM (active).
Consider `CC(C)(Cc1c[nH]c2ccc(Cl)cc12)NCCOc1ccccc1OCC1CC1`, for which the Potency is 35.5 µM (active) and the largest response in the series, negative = inhibition is -25.3% (inactive).
For `O=C1NC(=O)N(c2ccccc2)C(=O)/C1=C/c1ccc([N+](=O)[O-])s1`, the Potency was 35.5 µM (active).
Take `N#CC(C#N)=Cc1cc(O)c(O)c([N+](=O)[O-])c1`: the largest response in the series, negative = inhibition is -27.4% (inactive) and 8.16% (inactive).
As for `CN1CCCC(=C(c2cccs2)c2cccs2)C1`, the largest response in the series, negative = inhibition is 3.76% (inactive).
The same measure, in the same setting: with `c1ccc2sc(C3CCCNC3)nc2c1` (centres undefined) the figure was 9.62% (inactive).
Still for that read-out and setting: for `CCN1C[C@@]2(COC)CC[C@H](OC)[C@]34[C@@H]1[C@]1(OCO[C@@]15C[C@@H](OC)C1C[C@H]3[C@H]5[C@@H]1OC)[C@H](O)[C@@H]24` the value was 4.99% (inactive); for `COC1CC(OC2CC[C@@]3(C=O)C4CC[C@]5(C)C(C6=CC(=O)OC6)CC[C@@]5(O)C4CC[C@]3(O)C2)OC(C)C1O` (some centres undefined), 2.96% (inactive).
For `Cc1cc(C)cc(NC(=S)NC2CC3CCCC(C2)N3Cc2cccs2)c1` (centres undefined), the largest response in the series, negative = inhibition is 14.7% (inactive).
Still for that read-out and setting: with `CNC(=S)N/N=C1\C2CN3CCN(C2)CC1(c1ccccc1)C3` the figure was -18% (inactive); with `CC(=O)c1c(O)c(C)c(O)c(Cc2c(O)c3c(c(C(=O)/C=C/c4ccccc4)c2O)OC(C)(C)C=C3)c1O`, -11.4% (inactive) and -12.1% (inactive) and -5.71% (inactive).
The same measure, in the same setting: with `CCOP(=S)(OCC)C(O)CCCCCn1c(=O)c(F)cn(C2CCCO2)c1=O` (centres undefined) the figure was 8.97% (inactive).
As for `CCOC(=O)c1c(N)n(Cc2ccccc2)c2nc3ccccc3nc12`, the largest response in the series, negative = inhibition was 13.5% (inactive).
On the same count and under the same terms, with `COC(=O)N1C(c2ccccc2)C1c1ccccc1` (centres undefined) the figure was 17.3% (inactive).
Consider `CCCCC/C=C\C/C=C\C/C=C\C/C=C\CCCCCC(=O)NCCO`, for which the Potency was 25.1 µM (active); the largest response in the series, negative = inhibition was -11.4% (inactive) and -19.7% (inactive) and 32% (inactive).
Consider `CCOC(=O)c1c(C)c(C(=O)N2CCC3(CC2)OCCO3)c(C)n1CC`, for which the largest response in the series, negative = inhibition is -3.49% (inactive).
As to `CN(C)C(=O)Oc1ccc2c(c1)O/C(=C\c1ccccc1)C2=O`, the largest response in the series, negative = inhibition was 2.07% (inactive).
With `O=C(N/N=C/c1ccc([N+](=O)[O-])o1)c1cc([N+](=O)[O-])cc([N+](=O)[O-])c1O`, the largest response in the series, negative = inhibition is -16.6% (inactive).
`CN(c1ccccc1)c1ccc([N+](=O)[O-])c2nonc12`: the largest response in the series, negative = inhibition is -10.3% (inactive).
With `CN[C@@H]1C[C@H]2O[C@@](C)([C@@H]1OC)n1c3ccccc3c3c4c(c5c6ccccc6n2c5c31)C(=O)NC4`, the largest response in the series, negative = inhibition was 0.89% (inactive) and -25.9% (inactive).
Same read-out and setting: with `c1ccc(CCCCN2CCC(c3ccccc3)CC2)cc1` the figure was -6.46% (inactive) and 2.8% (inactive); with `CNP1(NC)=Nc2nn(-c3ccccc3)c(N)c2C(c2ccccc2)=N1`, 2.05% (inactive).
On the same count and under the same terms, for `C[C@@]12CCC3C(CC[C@@H]4CC(O)CC[C@@]34C)C1CCC2O` (some centres undefined) the value was 7.22% (inactive).
As to `CC(C)(c1ccc(OC[C@@H]2CO2)cc1)c1ccc(OC[C@H]2CO2)cc1`, the largest response in the series, negative = inhibition was -26.3% (inactive).
Consider `C=CCN1CCC2(C)c3cc(O)ccc3CC1[C@@H]2C` (some centres undefined), for which the largest response in the series, negative = inhibition was 3.98% (inactive).
For the compound `C=CCN1CCC23c4c5ccc(O)c4O[C@H]2C(=O)CC[C@@]3(O)C1C5` (some centres undefined), the largest response in the series, negative = inhibition was 7.15% (inactive).
On the same count and under the same terms, with `COc1ccc(NC(=O)N2CCC3(CC2)OCCO3)c(OC)c1` the figure was -7.26% (inactive).
Same read-out and setting: for `COC(=O)c1ccc2[se]c(CC3CCCCC3)c(I)c2c1` the value was -1.34% (inactive).
Still for that read-out and setting: with `CCCCCCCCCCCCCC(=O)O[C@@H]1[C@@H](C)[C@@]2(O)[C@@H](C=C(CO)C[C@]3(O)C(=O)C(C)=C[C@@H]23)[C@@H]2C(C)(C)[C@]12OC(C)=O` the figure was 9.82% (inactive).
With `CC(=O)[O][Sn]([c]1ccccc1)([c]1ccccc1)[c]1ccccc1`, the Potency was 1.41 µM (active).
Take `Cc1ccc(-n2c(O)c(C=NCC3CCCO3)c(=O)[nH]c2=O)c(C)c1` (centres undefined): the largest response in the series, negative = inhibition was -4.95% (inactive).
Same read-out and setting: with `CC(C)(C)c1ccc(CN2C(=O)CN=C(c3ccccc3)c3ccccc32)cc1` the figure was -3.66% (inactive); with `C[C@@]12CC[C@H]3[C@@H](CC[C@]4(O)C[C@H](O)CC[C@@]34C=O)[C@]1(O)CC[C@@H]2C1=CC(=O)OC1`, 17.6% (inactive); with `COc1ccccc1NC(=O)N1C[C@@H]2C[C@@H](C1)c1cccc(=O)n1C2`, 13.6% (inactive).
With `CCOC(=O)C1(CCc2ccccc2)CCN(Cc2ccco2)CC1`, the largest response in the series, negative = inhibition is -10.9% (inactive).
Still for that read-out and setting: for `CCC(C)C(=O)O[C@@H]1C[C@@]2(C)C(c3ccoc3)OC(=O)CC23OC2(C)O[C@@]14[C@@]1(C)C(CC(=O)OC)C5(C)CC1(O)C(O)(C5OC(=O)C1(C)OC1C)C(OC(C)=O)[C@@]34O2` (some centres undefined) the value was 3.31% (inactive).
Same read-out and setting: with `Cc1cccc(-n2c(O)c(C=NC34CN5CN(CN(C5)C3)C4)c(=O)[nH]c2=O)c1` the figure was 9.77% (inactive); with `C[C@H]1C/C=C/[C@@H]2[C@@H]3O[C@]3(C)[C@@H](C)[C@H]3[C@H](Cc4ccccc4)NC(=O)[C@]32OC(=O)O/C=C/[C@](C)(O)C1=O`, -0.438% (inactive).
The same measure, in the same setting: for `CN(C)CC1CCCCC1OC(=O)c1ccc(Cl)c(Cl)c1` (centres undefined) the value was -11.6% (inactive); for `Cc1cccc([C@H](C)c2cnc[nH]2)c1C`, 9.27% (inactive).
Regarding `C[C@H]1CC[C@@]2(NC1)O[C@@H]1C[C@H]3[C@@H]4CC=C5C[C@@H](O)CC[C@]5(C)[C@@H]4CC[C@]3(C)[C@@H]1[C@@H]2C`, the largest response in the series, negative = inhibition is 7.1% (inactive).
On the same count and under the same terms, with `CN1CCN(C(=S)SCC(=O)Nc2ccc(Cl)cc2C(=O)c2ccccc2)CC1` the figure was -8.26% (inactive); with `O=C(Nc1cccc(F)c1)N1CC[C@@]2(CCCN(C(=O)Oc3ccccc3)C2)C1`, -5.07% (inactive).
Same read-out and setting: for `N#Cc1cc(Br)c(O)c(Br)c1` the value was 9.61% (inactive).
Turning to `CCCCCCN=C(CC)c1c(O)n(CCCC)c(=O)[nH]c1=O`, the largest response in the series, negative = inhibition was -9.2% (inactive).
Same read-out and setting: with `CCCCC/C=C\C/C=C\C/C=C\C=C\[C@H](CCCC(=O)O)OO` the figure was 1.29% (inactive) and 7.78% (inactive).
As to `CCCCCCCCCCCCN=C(N)N`, the largest response in the series, negative = inhibition is -27% (inactive).
The same measure, in the same setting: for `COc1ccc(CCn2c(O)c(C=NCCCn3ccnc3)c(=O)[nH]c2=O)cc1OC` the value was 15.8% (inactive); for `CCN1C[C@]2(C)CC[C@H](O)[C@@]34[C@@H]5CC6[C@@H](OC)C[C@@](O)([C@@H]5[C@@H]6O)[C@H](C[C@@H]23)[C@H]14`, 12.6% (inactive); for `CCN1CC2C3CCC(C)(O3)C2C1` (centres undefined), 13.8% (inactive).
With `CC(C(=O)Nc1ccc(Cl)cc1Cl)N1CC=C(c2ccccc2)CC1` (centres undefined), the Potency was 56.2 µM (active).
For `CCN(CC)c1nc(C)cc(OP(=S)(OC)OC)n1`, the largest response in the series, negative = inhibition was 6.37% (inactive).
`Fc1cccc(F)c1CN1CCN(Cc2c(F)cccc2F)CC1`: the largest response in the series, negative = inhibition is 16% (inactive).
On to `CC(=O)Oc1ccccc1C(=O)Nc1ncc([N+](=O)[O-])s1`, for which the Potency is 50.1 µM (active) and the largest response in the series, negative = inhibition was -19.7% (inactive).
Regarding `C=CCN1C(=O)NC(=O)/C(=C/c2ccc(OCC(=O)Nc3ccc(C)cc3)cc2)C1=O`, the Potency is 35.5 µM (active).
Turning to `CCCCC/C=C\C/C=C\C/C=C\CCCCCCC(=O)NCCO`, the largest response in the series, negative = inhibition is -6.26% (inactive) and -18.5% (inactive) and 24.4% (inactive).
The same measure, in the same setting: with `CC(=O)OC1C2CCC3C1(CC(O)[C@@]1(O)[C@@H](CC(O)C1(C)C)[C@]3(C)O)C[C@@]2(C)O` (some centres undefined) the figure was 6.04% (inactive).
The same measure, in the same setting: with `O=C(CCN1CCCCC1)NCC(=O)Nc1ccc(Br)cc1C(=O)c1ccccc1` the figure was -17.5% (inactive); with `O=C(O)c1ccccc1NC(=O)C1C2CCC(O2)C1C(=O)O` (centres undefined), 2.88% (inactive); with `CN1C2CC3CC1C(O3)C2O` (centres undefined), -0.102% (inactive).
With `CCCCCCCCc1[se]c2ccccc2c1Br`, the largest response in the series, negative = inhibition was 14.5% (inactive).
The same measure, in the same setting: with `Cc1ccc(-c2nn(CCC#N)cc2C(=O)O)cc1C` the figure was 25.7% (inactive).
On the same count and under the same terms, with `O=c1oc2ccccc2c(O)c1C(c1ccccc1O)c1c(O)c2ccccc2oc1=O` the figure was 9.81% (inactive); with `CC(=O)c1c(O)n(C2CCCCCC2)c(=O)[nH]c1=O`, 6.22% (inactive); with `CN(C)CC1CCCCC1=O` (centres undefined), 9.1% (inactive).
Take `Cc1ccc2c(c1)=C/C(=C\c1c(O)[nH]c(=O)[nH]c1=O)C(=O)N=2`: the Potency was 28.2 µM (active).
Still for that read-out and setting: for `O=C1NC(=O)N(Cc2ccco2)C(=O)/C1=C\c1ccc(-c2ccc(F)cc2)o1` the value was 31.6 µM (active).
For the compound `O=c1c2ccccc2nc(/C=C/c2ccco2)n1-c1ccccc1O`, the Potency is 10 µM (active).
With `COc1ccc(CN2C(=O)NC(=O)/C(=C\c3ccc(OC)c(OC)c3OC)C2=O)cc1`, the Potency is 56.2 µM (active).
Regarding `O=C(Cc1ccccc1)N1CCN(C2CCCCCC2)CC1`, the largest response in the series, negative = inhibition was -9.44% (inactive).
